Hits are enriched below; roughly 2.7% of the tested compounds scored in any of these assays.
rTrxR1 inhibitor – qHTS Assay for Inhibitors of Mammalian Selenoprotein Thioredoxin Reductase 1 (TrxR1): qHTS. recombinant rTrxR1, NADPH fluorescence consumption, selenite substrate. Thioredoxin reductase 1, cytoplasmic (Rattus norvegicus), O89049. AID 588453, 2011. hit rate 1% among 390,000. Potency, µM (top dose mostly 114 µM), without a hit: at the highest dose activity change, negative = inhibition, actives largely listed as inhibitors; note: % is set by controls: 0 for no effect and ±100 for the full control effect; nearly all actives have a fitted effect of over 65% in size
Target sequence (O89049 whole entry, looked up): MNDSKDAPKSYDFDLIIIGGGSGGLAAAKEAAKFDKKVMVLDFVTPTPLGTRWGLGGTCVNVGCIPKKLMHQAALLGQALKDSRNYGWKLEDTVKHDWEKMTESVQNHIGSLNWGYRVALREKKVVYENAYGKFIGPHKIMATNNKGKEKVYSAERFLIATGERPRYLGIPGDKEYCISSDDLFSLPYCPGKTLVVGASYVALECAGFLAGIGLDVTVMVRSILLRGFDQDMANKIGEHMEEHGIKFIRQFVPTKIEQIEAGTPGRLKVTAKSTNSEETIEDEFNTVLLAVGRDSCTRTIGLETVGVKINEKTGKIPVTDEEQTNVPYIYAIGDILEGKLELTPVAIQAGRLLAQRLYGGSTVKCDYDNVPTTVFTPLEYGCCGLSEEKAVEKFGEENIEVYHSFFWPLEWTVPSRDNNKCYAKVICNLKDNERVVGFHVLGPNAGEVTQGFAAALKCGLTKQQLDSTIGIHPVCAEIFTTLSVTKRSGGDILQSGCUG
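Rat TrxR1 (90 nM in the dispensed reagent) was pre-reduced with 400 uM NADPH for 5 min at room temperature, then incubated with compound for 15 min. After 400 uM selenite was added, NADPH fluorescence (Ex 340/Em 450 nm) was followed for 8 min.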
GLP-1R agonist – qHTS of GLP-1 Receptor Agonists; Glucagon-like peptide 1 receptor (Homo sapiens), P43220; HEK293 GLP-1R CRE-luciferase, luminescence, 4-6 h; cells express a hypersensitive GLP-1R form; Potency, µM (series often up to 45.6 µM), without a hit: at the top dose activation, hits mostly activators; hit rate 0.007% among 380,000; AID 624172, 2012; note: % of control where 0% means no effect
GLP1R inv ag – qHTS of GLP-1 Receptor Inverse Agonists (Inhibition Mode). Glucagon-like peptide 1 receptor (Homo sapiens), P43220. hit rate 1.6% among 410,000. Potency, µM (titrated, usually from 38.3 µM), without a hit: top-dose activity change, negative = inhibition, hits mostly inhibitors. HEK293 GLP-1R CRE-luciferase, luminescence, 24 h; GLP-1R form is constitutively active. AID 624417, 2012; note: % is set by controls: 0 for no effect and ±100 for the full control effect; nearly all actives have a fitted effect of over 55% in size
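Constitutively active GLP-1R drives a cAMP-responsive luciferase in stably transfected HEK293 cells; test compounds are added after overnight (12 h) attachment and left 24 hr, and signal loss in luminescence marks inhibition.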
IDH1 R132H inh – qHTS for Inhibitors of mutant isocitrate dehydrogenase 1 (IDH1): qHTS. IDH1-R132H enzyme, NADPH consumption, diaphorase/resazurin fluorescence. hit rate 0.093% among 390,000. Potency, µM (series often up to 76.6 µM), without a hit: at the highest dose activity change, negative = inhibition, usual class: inhibitors. AID 602179, 2012. Isocitrate dehydrogenase [NADP] cytoplasmic (Homo sapiens), O75874; note: % is set by controls: 0 for no effect and ±100 for the full control effect; nearly all actives have a fitted effect of over 65% in size
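IDH1-R132H (0.5 ug/mL) preincubated 30 min with compound, then NADPH (0.016 mM) and alpha-KG (2 mM) added; 80 min at RT, pH 7.5. Remaining NADPH coupled via diaphorase/resazurin to fluorescence (540/590 nm); concentration-response curves normalized to no-enzyme control.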
GLP1R cytotox – qHTS of GLP-1 Receptor Inverse Agonists: Cytotox Screen; hit rate 0.13% among 410,000; HEK293 cAMP-luciferase reporter cells, luminescence, 24 h; AID 624418, 2012; Potency, µM (top dose mostly 38.3 µM), for the others: at the top dose activity change, negative = inhibition, hits mostly inhibitors;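 note: loss of luciferase light is scored as toxicity; % is set by controls: 0 for no effect and ±100 for the full control effect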
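Seeding density was 200 cells/uL; after overnight-length (12 h) culture, 23 nL compounds went on for 24 h at 37 °C. Readout used a luciferase detection reagent, luminescence taken after 12 min at room temperature.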
TrxR1 substrate – qHTS Assay for Substrates of Mammalian Selenoprotein Thioredoxin Reductase 1 (TrxR1): qHTS | Thioredoxin reductase 1, cytoplasmic (Rattus norvegicus), O89049 | purified TrxR1 substrate turnover, NADPH consumption readout | Potency, µM (doses to about 114 µM), for inactives: top-dose activity change, negative = substrate turnover | hit rate 0.01% among 390,000 | AID 588456, 2011; note: % is set by controls: 0 for no effect and ±100 for the full control effect; nearly all actives have a fitted effect of over 50% in size
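Rat TrxR1, dispensed at 90 nM, was prereduced with 400 uM NADPH (final) for 5 min at ~22 deg C, then incubated with compound 15 min before 400 uM selenite. A first-read NADPH fluorescence drop versus no-compound background flagged substrates.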
* marks the source's active call; other numbers are inactive results; [ ] = dose if it differs, or a comment. Calls come from the whole dose curve; as a rule, active = well fitted curve in the direction sought with a large enough effect; inconclusive = small, poorly fitted or top-dose-only effect, or another doubt; inactive = no such curve, though single readings can be large; an effect the other way counts as inactive or inconclusive. Potency is the fitted concentration of half-maximal effect.

What do the screens show for `COc1cc(N(C)C)ccc1/C=C1\C=Cc2ccccc21`?
rTrxR1 inhibitor: -13%; TrxR1 substrate: -8%

What do the screens show for `CC(=O)Nc1nc2cc3c(cc2s1)OCO3`?
rTrxR1 inhibitor: 0%[57.1 µM]; GLP-1R agonist: 4%; GLP1R inv ag: -3%; IDH1 R132H inh: 3%; GLP1R cytotox: 8%; TrxR1 substrate: 3%[57.1 µM]

How did CC(NC(=O)c1ccc(F)cc1)c1ccc2c(c1)CCCC2 (configuration not stated) do in these assays?
rTrxR1 inhibitor: 7%; GLP-1R agonist: 1%; GLP1R inv ag: 10µM*; IDH1 R132H inh: 0%; GLP1R cytotox: 1%; TrxR1 substrate: 3%

What do the screens show for `CCCc1cc(=O)oc2cc(OC(=O)CN3C(=O)NC4(CCCC4)C3=O)ccc12`?
rTrxR1 inhibitor: 79µM*; GLP-1R agonist: -2%; GLP1R inv ag: -23%; IDH1 R132H inh: 0%; GLP1R cytotox: 103%; TrxR1 substrate: 396%

Results for Cc1cc(C)n(C(C[N+](=O)[O-])c2ccc(Cl)cc2)n1 (configuration not stated) ?
rTrxR1 inhibitor: 5.6µM*; GLP-1R agonist: -10%; GLP1R inv ag: -5%; IDH1 R132H inh: 0%; GLP1R cytotox: -10%; TrxR1 substrate: 4%

What do the screens show for `Cc1ccc(C)c(OCCn2cc(C(=O)O)c3ccccc32)c1`?
rTrxR1 inhibitor: -19%[57.1 µM]; GLP-1R agonist: 4%; GLP1R inv ag: -14%; IDH1 R132H inh: 33µM*; GLP1R cytotox: -6%; TrxR1 substrate: -11%[57.1 µM]

How did O=C(NN1C(=O)/C(=C/C=C/c2ccco2)SC1=S)c1ccccc1O do in these assays?
rTrxR1 inhibitor: 56µM*; GLP-1R agonist: 1%; GLP1R inv ag: 13%; IDH1 R132H inh: -2%; GLP1R cytotox: -20%; TrxR1 substrate: -17%

Results for O=C1CCCN2N=C(SCC(=O)N3N=C(c4ccc(Br)cc4)CC3c3ccc(F)cc3)SC2=N1 (configuration not stated) ?
rTrxR1 inhibitor: 4%; GLP-1R agonist: 1%; GLP1R inv ag: inconclusive; IDH1 R132H inh: 0%; GLP1R cytotox: -4%; TrxR1 substrate: -1%

How did Cc1ccccc1N1C(=O)CC(N(O)c2ccccc2)C1=O (configuration not stated) do in these assays?
rTrxR1 inhibitor: -33%; GLP-1R agonist: 4%; GLP1R inv ag: 3%; IDH1 R132H inh: 0%; GLP1R cytotox: 83%; TrxR1 substrate: -2%

Results for Cc1c(NC(=O)C(C)(C)Oc2ccc(Cl)cc2)cccc1-c1nc2ccccc2o1 ?
rTrxR1 inhibitor: 14%; GLP1R inv ag: 11µM*; IDH1 R132H inh: -2%; GLP1R cytotox: 22%; TrxR1 substrate: 2%

What do the screens show for `Cc1ccccc1OCC(=O)NCC(=O)OCC(=O)c1ccc(F)cc1`?
rTrxR1 inhibitor: -9%; TrxR1 substrate: -2%

How did O=C(CSc1nc2ccccc2c(=O)[nH]1)c1ccc(O)c(O)c1 do in these assays?
rTrxR1 inhibitor: 50µM*; GLP-1R agonist: 23%; GLP1R inv ag: 42%; IDH1 R132H inh: 9%; GLP1R cytotox: -27%; TrxR1 substrate: -17%
